“And” between values parts separate entries of the source, which are not always exact repeats. Identical values can stand only once. Records with an inconclusive call do not appear. Where a structure was tested more than once in an assay, its records may differ in their call. The source made the active and inactive calls. Rule for the calls: active = hit-call score of the fitted dose curve at least 0.9, where 1 is the maximum; inconclusive = response in the unintended direction; inactive = score below 0.9.
Columns and labels:
[1] = molecular target: T1, Estrogen receptor (Homo sapiens) + Estrogen receptor beta (Homo sapiens) (UniProt P03372+Q92731); experiment: OT_ER_ERaERb_0480: Odyssey Thera (OT) 8-hour HEK293T Protein-Complementation Assay for Estrogen Receptor-alpha/-beta Heterodimer (AID 2283352)
Summary of the method: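 Compound added to HEK293T cells carrying split-reporter-tagged ER-alpha and ER-beta LBDs, incubated 8 hours, then imaged by laser scanning cytometer. Signal rise in nucleus, or nucleus and cytoplasm, over vehicle was fitted in the positive direction.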

[2] = molecular target: T1, Estrogen receptor (Homo sapiens) + Estrogen receptor beta (Homo sapiens); experiment: OT_ER_ERaERb_1440: Odyssey Thera (OT) 24-hour HEK293T Protein-Complementation Assay for Estrogen Receptor-alpha/-beta Homodimer (AID 2283356);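 note: heteromer of ER alpha and ER beta binding domains; hits raise reporter fluorescence and both agonists and antagonists give an increase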
Summary of the method: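 Stable HEK293T PCA line, ERα LBD 310-547 + ERβ LBD 263-489 fused to reporter fragments; 24 h treatment; fluorescence read by laser scanning cytometry; positive fitting direction relative to DMSO.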

[3] = molecular target: Retinoic acid receptor alpha (Homo sapiens) (UniProt P10276); experiment: NVS_NR_hRAR_Antagonist: NovaScreen (NVS) Nuclear Receptor Binding Assay for human Retinoic Acid Alpha Receptor Antagonism (RAR) (AID 2283358)
Summary of the method: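 Chemicals were first tested in duplicate at 25 uM, then actives in concentration series, in a cell-free TR-FRET antagonist binding format. Measurements were taken 2 hours after dosing and loss of signal was evaluated against DMSO controls.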

[4] = molecular target: Glucocorticoid receptor (Homo sapiens) (UniProt P04150); experiment: NVS_NR_hGR: NovaScreen (NVS) Nuclear Receptor Binding Assay for human Glucocorticoid Receptor (GR) (AID 2283363);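 for AC50: activity is loss of specific radioligand binding signal relative to DMSO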
Summary of the method: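 Single-readout cell-free binding: radioligand plus extracted receptor, 16-hour dosing, filter radiodetection; 25 uM duplicate primary, concentration series secondary.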

[5] = molecular target: Peroxisome proliferator-activated receptor gamma (Homo sapiens) (UniProt P37231); experiment: NVS_NR_hPPARg: NovaScreen (NVS) Nuclear Receptor Binding Assay for human Peroxisome Proliferator-activated Receptor gamma (PPARg) (AID 2283370)
Summary of the method: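 Chemicals were tested first in duplicate at 25 uM, then in concentration series if active. Binding to cell-free PPARg protein was measured by fluorescence polarization after 2 h, with loss of signal scored against DMSO.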

[6] = molecular target: Estrogen receptor (Homo sapiens) (UniProt P03372); experiment: OT_ER_ERaERa_0480: Odyssey Thera (OT) 8-hour HEK293T Protein-Complementation Assay for Estrogen Receptor-alpha/-alpha Homodimer (AID 2283351);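 note: rise in fluorescence from reassembled reporter fragments on ERα LBD homodimer in nucleus or whole cell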
Summary of the method: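 HEK293T cells stably expressing a PCA pair of ER alpha LBD (residues 310-547) were dosed for 8 hours. The gain in fluorescence intensity, nuclear for agonists and whole-cell for antagonists, was measured by laser scanning cytometry against DMSO vehicle.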

[7] = molecular target: human Serotonin Transporter (SERT), SLC6A4 (gene 6532) (UniProt P31645); experiment: NVS_TR_hSERT: NovaScreen (NVS) Transporter Assay for human Serotonin Transporter (SERT) (AID 2283372)
Summary of the method: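 Human platelet membrane preparation; displacement of radioligand from serotonin transporter measured after 1 h by filtration and scintillation counting. Single 25 uM duplicate screen, then concentration series for actives, with DMSO as negative baseline.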

[8] = molecular target: rat Mineralocorticoid Receptor (MR), Nr3c2 (gene 25672) (UniProt P22199); experiment: NVS_NR_rMR: NovaScreen (NVS) Nuclear Receptor Binding Assay for rat Mineralocorticoid Receptor (MR) (AID 2283355)
Summary of the method: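 Single-concentration duplicate screen (25 uM) of radioligand binding in adrenalectomized rat brain supernatant; scintillation detection 24 h after dosing. Positive and negative controls ran on each plate, and confirmed actives went to concentration-response.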

[9] = molecular target: Androgen Receptor/SRC-1 Co-activator, AR (gene 367) (UniProt P10275); experiment: OT_AR_ARSRC1_0960: Odyssey Thera (OT) 16-hour HEK293T Protein-Complementation Assay for Androgen Receptor/SRC-1 Co-activator (AID 2283353);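 note: actives raise the signal above DMSO so potency reflects increased AR and SRC-1 complex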
Summary of the method: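 Endpoint is gain-of-signal N/C fluorescence ratio in the 488 nm channel versus DMSO, from at least 400 cells per image, measured 16 h post-dosing. Cells: HEK293T stably carrying split-Venus AR/SRC-1 complementation constructs.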

[10] = molecular target: Androgen Receptor/SRC-1 Co-activator, AR (gene 367) (UniProt P10275); experiment: OT_AR_ARSRC1_0480: Odyssey Thera (OT) 8-hour HEK293T Protein-Complementation Assay for Androgen Receptor/SRC-1 Co-activator (AID 2283354);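 note: hits raise the complementation signal above DMSO so AC50 marks enhancers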
Summary of the method: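 After 8 h dosing, stably expressing HEK293T cells with split-Venus AR/SRC-1 fusions were imaged (488, 635nm). The 488nm N/C ratio per image gave the endpoint, analysed in the positive direction against DMSO.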

[11] = molecular target: rat Androgen Receptor (AR), Ar (gene 24208) (UniProt P15207); experiment: NVS_NR_rAR: NovaScreen (NVS) Nuclear Receptor Binding Assay for rat Androgen Receptor (AR) (AID 2283366)
Summary of the method: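 Actives from a duplicate single-concentration (25 uM) primary run went on to concentration series. Displacement of radioligand was counted by filtration and scintillation, 18 h post-dose, using prostate extracts from testosterone-pretreated rats, with DMSO as baseline.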

[12] = tested on: guinea pig Dopamine Transporter (DAT), gene 100714898; experiment: NVS_TR_gDAT: NovaScreen (NVS) Transporter Assay for guinea pig Dopamine Transporter (DAT) (AID 2283369);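 note: active compounds lower bound radioligand signal relative to DMSO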
Summary of the method: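 Scintillation counts of filter-retained radioligand report binding to guinea pig striatal membranes after 2 h. Activity scored as signal loss relative to DMSO, first at 25 uM in duplicate, then in concentration series to 50 uM.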

PGR (gene 5241) = PGR (gene 5241) (UniProt P06401); experiment: NVS_NR_hPR: NovaScreen (NVS) Nuclear Receptor Binding Assay for human Progestron Receptor (PR) (AID 2283360);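 note: active means loss of bound radioligand signal versus DMSO baseline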
Summary of the method: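 Competitive displacement of a labelled radioligand from T47D-derived receptor protein is measured in a cell-free format. Initial testing uses 25 uM in duplicate, with positive and negative controls on every plate.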

[13] = molecular target: human Peroxisome Proliferator-activated Receptor alpha (PPARa), PPARA (gene 5465) (UniProt Q07869); experiment: NVS_NR_hPPARa: NovaScreen (NVS) Nuclear Receptor Binding Assay for human Peroxisome Proliferator-activated Receptor alpha (PPARa) (AID 2283359);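 note: activity means loss of TR-FRET signal versus DMSO baseline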
Summary of the method: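 One-hour incubation, cell-free extracted protein, TR-FRET binding readout; signal loss vs DMSO scored. Screen: 25 uM duplicates, confirmatory dose series for actives.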

[14] = molecular target: Nuclear receptor subfamily 1 group I member 2 (Homo sapiens) (UniProt O75469); experiment: NVS_NR_hPXR: NovaScreen (NVS) Nuclear Receptor Binding Assay for human Pregnane X Receptor (PXR) (AID 2283365);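 note: a drop in FRET signal versus DMSO baseline means the compound binds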
Summary of the method: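 Human PXR protein, cell-free; compound added, incubated 2 h, TR-FRET read. Signal decrease vs DMSO = binding. Screened 25 uM duplicate, actives re-run as dilution series.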

[15] = molecular target: guinea pig Sigma Receptor, Non-selective Binding, SIGMAR1 (gene 100135589) (UniProt Q60492); experiment: NVS_OR_gSIGMA_NonSelective: NovaScreen (NVS) Nuclear Receptor Binding Assay for guinea pig Sigma Receptor, Non-selective Binding (AID 2283367)
Summary of the method: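 Test chemicals were screened in duplicate at 25 uM, then in concentration series if active, against radioligand binding to guinea pig brain membranes; filtration and scintillation counting at 1 h measured remaining bound ligand.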

Chain of Glucocorticoid receptor (Homo sapiens) (P04150 whole entry, looked up): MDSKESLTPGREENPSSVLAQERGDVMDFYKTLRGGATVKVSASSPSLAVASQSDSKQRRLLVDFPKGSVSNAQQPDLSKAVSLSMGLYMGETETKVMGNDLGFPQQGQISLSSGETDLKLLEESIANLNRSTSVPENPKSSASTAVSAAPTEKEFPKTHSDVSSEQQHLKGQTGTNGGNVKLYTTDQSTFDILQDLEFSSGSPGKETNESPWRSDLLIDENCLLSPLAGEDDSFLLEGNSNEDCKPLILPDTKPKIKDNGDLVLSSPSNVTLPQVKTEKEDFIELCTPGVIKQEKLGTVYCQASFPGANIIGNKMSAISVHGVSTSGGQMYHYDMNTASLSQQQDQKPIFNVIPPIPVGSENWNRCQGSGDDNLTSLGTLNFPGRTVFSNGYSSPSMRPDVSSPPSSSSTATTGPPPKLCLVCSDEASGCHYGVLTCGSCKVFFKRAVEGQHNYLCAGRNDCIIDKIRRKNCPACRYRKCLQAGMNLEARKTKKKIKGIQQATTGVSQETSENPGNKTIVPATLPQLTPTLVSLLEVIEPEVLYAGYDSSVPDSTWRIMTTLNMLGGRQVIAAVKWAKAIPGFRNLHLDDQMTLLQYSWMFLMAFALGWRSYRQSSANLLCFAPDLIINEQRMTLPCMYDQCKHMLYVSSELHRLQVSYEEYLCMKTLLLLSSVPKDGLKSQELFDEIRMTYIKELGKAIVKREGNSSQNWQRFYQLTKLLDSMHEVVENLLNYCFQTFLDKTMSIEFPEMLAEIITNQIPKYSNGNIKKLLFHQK
T1 sequence (P03372 whole entry, looked up): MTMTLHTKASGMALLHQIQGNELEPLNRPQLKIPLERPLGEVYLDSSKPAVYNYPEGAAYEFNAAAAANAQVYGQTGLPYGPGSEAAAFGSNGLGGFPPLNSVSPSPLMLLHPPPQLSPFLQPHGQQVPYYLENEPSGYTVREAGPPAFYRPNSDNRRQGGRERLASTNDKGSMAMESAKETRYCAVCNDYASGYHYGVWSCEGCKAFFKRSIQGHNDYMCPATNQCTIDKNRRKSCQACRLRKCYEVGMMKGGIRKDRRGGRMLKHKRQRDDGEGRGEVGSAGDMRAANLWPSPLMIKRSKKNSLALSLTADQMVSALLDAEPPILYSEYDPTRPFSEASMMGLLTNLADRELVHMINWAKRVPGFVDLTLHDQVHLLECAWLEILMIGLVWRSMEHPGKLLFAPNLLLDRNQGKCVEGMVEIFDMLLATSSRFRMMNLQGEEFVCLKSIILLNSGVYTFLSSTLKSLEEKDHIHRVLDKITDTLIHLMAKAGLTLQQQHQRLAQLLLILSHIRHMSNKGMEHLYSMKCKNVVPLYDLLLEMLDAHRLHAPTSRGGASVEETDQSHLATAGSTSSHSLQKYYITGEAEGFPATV
T1 sequence (Q92731 whole entry, looked up): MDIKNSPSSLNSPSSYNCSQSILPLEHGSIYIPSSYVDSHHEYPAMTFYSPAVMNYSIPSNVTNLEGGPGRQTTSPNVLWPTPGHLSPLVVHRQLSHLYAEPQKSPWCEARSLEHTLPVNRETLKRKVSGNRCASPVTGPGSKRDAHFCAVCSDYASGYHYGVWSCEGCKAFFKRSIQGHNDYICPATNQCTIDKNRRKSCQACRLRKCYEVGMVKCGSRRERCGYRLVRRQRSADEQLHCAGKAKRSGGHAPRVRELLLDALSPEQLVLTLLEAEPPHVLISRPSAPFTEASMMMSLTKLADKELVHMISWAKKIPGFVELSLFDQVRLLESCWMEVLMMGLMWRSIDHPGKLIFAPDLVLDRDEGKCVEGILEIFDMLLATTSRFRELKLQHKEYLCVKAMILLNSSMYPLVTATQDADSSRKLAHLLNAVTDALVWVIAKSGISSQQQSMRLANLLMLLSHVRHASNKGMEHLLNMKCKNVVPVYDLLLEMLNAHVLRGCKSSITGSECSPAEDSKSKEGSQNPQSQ
Chain of Estrogen receptor (Homo sapiens) (P03372 whole entry, looked up, the tested form may be a part): as the sequence (P03372 whole entry, looked up) above
Chain of Peroxisome proliferator-activated receptor gamma (Homo sapiens) (P37231 whole entry, looked up): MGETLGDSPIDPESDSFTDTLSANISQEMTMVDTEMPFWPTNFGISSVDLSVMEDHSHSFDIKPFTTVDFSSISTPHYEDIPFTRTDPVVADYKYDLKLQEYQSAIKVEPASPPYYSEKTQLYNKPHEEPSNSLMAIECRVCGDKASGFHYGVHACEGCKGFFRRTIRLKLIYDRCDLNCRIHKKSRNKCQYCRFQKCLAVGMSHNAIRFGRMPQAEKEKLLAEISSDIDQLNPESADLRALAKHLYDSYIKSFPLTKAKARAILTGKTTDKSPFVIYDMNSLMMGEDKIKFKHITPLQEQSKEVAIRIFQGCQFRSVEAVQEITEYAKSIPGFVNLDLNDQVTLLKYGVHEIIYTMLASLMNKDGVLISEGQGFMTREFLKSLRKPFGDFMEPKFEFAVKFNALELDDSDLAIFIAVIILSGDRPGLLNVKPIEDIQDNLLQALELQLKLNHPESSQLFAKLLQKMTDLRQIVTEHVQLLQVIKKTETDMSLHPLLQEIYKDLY
Chain of human Peroxisome Proliferator-activated Receptor alpha (PPARa), PPARA (gene 5465) (Q07869 whole entry, looked up): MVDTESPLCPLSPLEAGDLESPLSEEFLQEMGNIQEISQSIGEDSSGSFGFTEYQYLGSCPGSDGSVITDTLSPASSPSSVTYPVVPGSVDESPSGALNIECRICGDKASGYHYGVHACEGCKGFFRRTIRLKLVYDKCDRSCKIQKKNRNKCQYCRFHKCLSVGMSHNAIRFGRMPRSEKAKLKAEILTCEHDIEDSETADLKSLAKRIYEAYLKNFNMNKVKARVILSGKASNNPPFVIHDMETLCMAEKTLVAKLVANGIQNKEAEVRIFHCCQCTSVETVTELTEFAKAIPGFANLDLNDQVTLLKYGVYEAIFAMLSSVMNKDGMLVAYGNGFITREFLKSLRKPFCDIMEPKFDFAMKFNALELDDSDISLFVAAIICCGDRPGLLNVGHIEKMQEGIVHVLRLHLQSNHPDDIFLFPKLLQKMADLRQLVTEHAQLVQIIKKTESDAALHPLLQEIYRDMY
Chain of PGR (gene 5241) (P06401 whole entry, looked up): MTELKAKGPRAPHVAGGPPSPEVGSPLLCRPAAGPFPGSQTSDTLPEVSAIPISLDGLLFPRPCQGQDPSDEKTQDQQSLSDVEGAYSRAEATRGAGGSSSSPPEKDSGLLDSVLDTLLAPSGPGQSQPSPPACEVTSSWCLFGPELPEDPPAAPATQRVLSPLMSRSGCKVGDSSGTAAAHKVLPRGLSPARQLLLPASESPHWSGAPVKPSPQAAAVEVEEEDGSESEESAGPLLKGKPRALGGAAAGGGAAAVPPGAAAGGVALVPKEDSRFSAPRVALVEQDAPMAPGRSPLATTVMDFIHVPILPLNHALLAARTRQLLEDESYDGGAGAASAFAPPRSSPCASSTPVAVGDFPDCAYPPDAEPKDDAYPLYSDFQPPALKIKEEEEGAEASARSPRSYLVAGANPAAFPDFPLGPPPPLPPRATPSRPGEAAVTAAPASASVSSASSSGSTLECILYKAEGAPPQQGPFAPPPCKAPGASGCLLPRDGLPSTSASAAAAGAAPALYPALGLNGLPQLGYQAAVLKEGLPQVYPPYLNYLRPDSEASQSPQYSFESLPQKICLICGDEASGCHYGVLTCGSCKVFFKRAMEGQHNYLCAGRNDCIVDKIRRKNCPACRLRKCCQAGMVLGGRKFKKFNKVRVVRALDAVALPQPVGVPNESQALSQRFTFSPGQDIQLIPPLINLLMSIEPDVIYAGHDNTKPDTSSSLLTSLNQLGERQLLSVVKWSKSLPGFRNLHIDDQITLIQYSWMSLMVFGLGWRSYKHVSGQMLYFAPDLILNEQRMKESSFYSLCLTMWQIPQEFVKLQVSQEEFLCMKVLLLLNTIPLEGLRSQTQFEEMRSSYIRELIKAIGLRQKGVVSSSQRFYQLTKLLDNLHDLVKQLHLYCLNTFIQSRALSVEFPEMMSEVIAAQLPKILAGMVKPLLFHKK
Chain of Retinoic acid receptor alpha (Homo sapiens) (P10276 whole entry, looked up): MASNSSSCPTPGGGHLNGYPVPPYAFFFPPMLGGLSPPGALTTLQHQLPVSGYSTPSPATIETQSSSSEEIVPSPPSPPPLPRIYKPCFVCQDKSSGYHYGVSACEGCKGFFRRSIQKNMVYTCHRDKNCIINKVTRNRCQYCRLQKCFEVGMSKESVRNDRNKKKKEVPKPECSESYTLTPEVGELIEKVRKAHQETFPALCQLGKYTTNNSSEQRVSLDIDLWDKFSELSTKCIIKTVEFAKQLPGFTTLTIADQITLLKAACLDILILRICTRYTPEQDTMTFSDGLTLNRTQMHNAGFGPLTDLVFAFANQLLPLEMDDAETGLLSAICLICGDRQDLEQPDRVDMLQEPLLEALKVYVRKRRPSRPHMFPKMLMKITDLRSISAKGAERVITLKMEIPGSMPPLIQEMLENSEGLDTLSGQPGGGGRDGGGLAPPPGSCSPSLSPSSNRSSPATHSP
Chain of Nuclear receptor subfamily 1 group I member 2 (Homo sapiens) (O75469 whole entry, looked up): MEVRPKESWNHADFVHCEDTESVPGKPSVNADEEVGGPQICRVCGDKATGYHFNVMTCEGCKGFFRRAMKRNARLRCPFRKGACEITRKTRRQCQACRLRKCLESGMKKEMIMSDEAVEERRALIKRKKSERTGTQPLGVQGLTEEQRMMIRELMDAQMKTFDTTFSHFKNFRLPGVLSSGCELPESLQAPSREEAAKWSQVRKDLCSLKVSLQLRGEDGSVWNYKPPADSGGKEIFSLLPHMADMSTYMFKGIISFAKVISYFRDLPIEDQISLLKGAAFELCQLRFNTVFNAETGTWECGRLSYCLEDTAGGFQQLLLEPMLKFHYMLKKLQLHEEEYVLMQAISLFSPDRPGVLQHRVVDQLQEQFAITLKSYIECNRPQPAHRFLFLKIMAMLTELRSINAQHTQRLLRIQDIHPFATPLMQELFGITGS
Chain of guinea pig Sigma Receptor, Non-selective Binding, SIGMAR1 (gene 100135589) (Q60492 whole entry, looked up): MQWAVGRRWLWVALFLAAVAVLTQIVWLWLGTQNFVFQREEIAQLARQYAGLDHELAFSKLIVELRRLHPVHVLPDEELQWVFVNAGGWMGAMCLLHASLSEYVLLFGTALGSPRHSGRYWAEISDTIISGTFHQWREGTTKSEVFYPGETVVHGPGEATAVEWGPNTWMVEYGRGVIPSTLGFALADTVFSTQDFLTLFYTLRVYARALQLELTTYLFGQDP

CC1(C)C(C=C(Cl)Cl)C1C(=O)OC(C#N)c1ccc(F)c(Oc2ccccc2)c1 (stereo not given)
outcome [1]: inactive
outcome [2]: inactive
outcome [3]: inactive
AC50 [4]: 7.25 µM (active)
outcome [5]: inactive

COC(=O)c1ccccc1CS(=O)(=O)NC(=O)Nc1nc(OC)cc(OC)n1
outcome [5]: inactive

CCC(C)Nc1c([N+](=O)[O-])cc(C(C)(C)C)cc1[N+](=O)[O-] (stereo not given)
outcome [6]: inactive
AC50 [1]: 34.7 µM (active)
AC50 [2]: 69.9 µM (active)
outcome [5]: inactive

CC(C)N(C(=O)COc1nnc(C(F)(F)F)s1)c1ccc(F)cc1
outcome [6]: inactive
AC50 [7]: 7.81 µM (active)

COC(=O)c1ccccc1S(=O)(=O)NC(=O)N(C)c1nc(C)nc(OC)n1
outcome [8]: inactive
outcome [3]: inactive

CCCN(CCC)c1c([N+](=O)[O-])cc(C(F)(F)F)cc1[N+](=O)[O-]
outcome [6]: inactive
outcome [9]: inactive
outcome [10]: inactive
outcome [11]: inactive
outcome [12]: inactive

O=C(O)CCCOc1ccc(Cl)cc1Cl
outcome [9]: inactive
outcome [10]: inactive
outcome (PGR (gene 5241)): inactive
outcome [11]: inactive
outcome [5]: inactive

O=S1OCC2C(CO1)C1(Cl)C(Cl)=C(Cl)C2(Cl)C1(Cl)Cl (stereo not given)
outcome [6]: inactive
AC50 [9]: 34.5 µM (active)
AC50 [10]: 31.8 µM (active)
outcome [3]: inactive
outcome (PGR (gene 5241)): inactive
AC50 [4]: 2.29 µM (active)
outcome [11]: inactive
AC50 [12]: 17.7 µM (active)
outcome [5]: inactive

OCCOc1ccccc1
outcome [6]: inactive
outcome [2]: inactive

O=C1c2ccccc2C(=O)N1SC(Cl)(Cl)Cl
outcome [6]: inactive
outcome [1]: inactive
outcome [3]: inactive
outcome [5]: inactive

O=C(O)C(F)(F)C(F)(F)C(F)(F)C(F)(F)C(F)(F)C(F)(F)C(F)(F)F
outcome [13]: inactive
outcome (PGR (gene 5241)): inactive

CCOCN(C(=O)CCl)c1c(C)cccc1CC
outcome [6]: inactive
outcome [2]: inactive

O=S(=O)(O)C(F)(F)C(F)(F)C(F)(F)C(F)(F)C(F)(F)C(F)(F)C(F)(F)C(F)(F)F
AC50 [13]: 11.2 µM (active)
outcome [13]: inactive
AC50 (PGR (gene 5241)): 20.2 µM (active) [middle of 4 runs]
AC50 [14]: 39.6 µM (active)
AC50 [5]: 16.9 µM (active) [middle of 6 runs]

O=C(O)COc1ccc(Cl)cc1Cl
outcome [4]: inactive
outcome [15]: inactive

ClC1C(Cl)C(Cl)C(Cl)C(Cl)C1Cl (stereo not given)
outcome (PGR (gene 5241)): inactive
outcome [14]: inactive
AC50 [12]: 9.83 µM (active) and 3.74 µM (active)

O=C(Nc1ccccc1)Nc1cnns1
outcome [6]: inactive
outcome [2]: inactive

From PubChem BioAssay (EPA / NIEHS)
